Bioassay records: PubChem, The Scripps Research Institute Molecular Screening Center
Shown are actives, neighbours in structure and some others; about 3.4% of the full set was active somewhere.
GPR151 ag: activates the human receptor GPR151; Q8TDV0; PathHunter beta-arrestin GPR151 cells, luminescence; activation, % at 11.2 µM; actives 1% (n = 650,000); AID 1508602; in the data active means activation above about 4.9%;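 further: 0% = median of compound wells and 100% = cells with positive control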
MITF primary: blocks human microphthalmia-associated transcription factor | inhibition, % at 2.6 µM | actives 0.91% (n = 650,000) | AID 1259374 | AlphaScreen MITF homodimerization, bead proximity signal; in the data active means inhibition above about 50%;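 further: 0% = vehicle wells with protein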
Target sequence (O75030 whole entry, looked up): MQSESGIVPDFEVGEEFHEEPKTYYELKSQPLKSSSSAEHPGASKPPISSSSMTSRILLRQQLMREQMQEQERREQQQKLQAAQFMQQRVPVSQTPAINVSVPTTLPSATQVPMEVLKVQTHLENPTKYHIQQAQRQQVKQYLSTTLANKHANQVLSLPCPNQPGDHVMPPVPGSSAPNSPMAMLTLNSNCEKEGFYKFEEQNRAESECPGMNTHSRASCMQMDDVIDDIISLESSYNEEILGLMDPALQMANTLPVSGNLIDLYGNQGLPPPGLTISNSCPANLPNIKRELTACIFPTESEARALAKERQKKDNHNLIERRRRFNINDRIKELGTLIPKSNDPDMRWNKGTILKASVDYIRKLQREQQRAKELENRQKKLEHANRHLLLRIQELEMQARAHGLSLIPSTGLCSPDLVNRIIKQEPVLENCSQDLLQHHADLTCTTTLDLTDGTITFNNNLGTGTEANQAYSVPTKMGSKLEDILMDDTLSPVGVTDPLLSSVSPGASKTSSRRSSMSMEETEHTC
TEAD-YAP inh: TEAD-YAP interaction inhibition. HEK-TIYL cells, TEAD-Gal4/YAP UAS-luciferase luminescence. inhibition, % at 9.12 µM. actives 1.4% (n = 640,000); in the data active means inhibition above about 32%;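 further: 0% = median of test compound wells and 100% = reference inhibitor wells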
FBW7 act: human FBW7 E3 ligase activation, primary screen; Q969H0; AlphaScreen FBW7–phospho-cyclin E peptide binding, activator screen; normalized activity (activation), % at 26.1 µM; actives 0.13% (n = 650,000); in the data active means normalized activity above about 1.9%;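 further: purified mutant Fbw7 with reduced substrate affinity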
MITF inh conf: confirmation of human MITF inhibitors | AlphaScreen MITF homodimerization, biotin/His-MITF beads | actives 16% (n = 4,700) | inhibition, % at 2.6 µM | shares compounds with MITF primary;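 active means inhibition above a cutoff derived from the DMSO control wells, cut at about 28% in these data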;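 further: 0% = MITF dimer wells with DMSO only; inhibitors lower the bead chemiluminescence by keeping MITF from dimerizing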
AS interf DR: AlphaScreen optical interference, dose response counter-screen | shares compounds with MITF primary | AID 1259373 | IC50, µM | AlphaScreen optical interference counterscreen, cell-free | actives 6% (n = 480); call rule not given here
AS interf ctr: counter-screen: compounds optically interfering with AlphaScreen | shares compounds with MITF primary | LysRS AlphaScreen counterscreen, signal interference, triplicate | inhibition, % at 2.6 µM | actives 7.6% (n = 4,700);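 active means inhibition above a cutoff derived from the DMSO control wells, cut at about 30% in these data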
* marks the source's active call; other numbers are inactive results.

What do the screens show for `OC(CNC1CC1)COCc1ccccc1F` (stereo not drawn)?
GPR151 ag: -1; MITF primary: 59*; TEAD-YAP inh: 1; FBW7 act: 0; MITF inh conf: 8; AS interf ctr: -11

Results for COc1ccccc1N1CCN(CC(=O)c2ccc(F)cc2)CC1 ?
GPR151 ag: 1; MITF primary: 69*; TEAD-YAP inh: 3; FBW7 act: 0; MITF inh conf: 5; AS interf ctr: 8

How did CCOC(=O)c1c(-c2ccc(C)cc2)csc1NC(=O)CCN1CCN(CC)CC1 do in these assays?
GPR151 ag: 0; MITF primary: 53*; TEAD-YAP inh: -4; FBW7 act: 0; MITF inh conf: 4; AS interf ctr: 3

How did C=CCn1c(C)cc(C(=O)COC(=O)/C(C#N)=C/c2ccco2)c1C do in these assays?
GPR151 ag: 2; MITF primary: 16; TEAD-YAP inh: -2; FBW7 act: 0

What do the screens show for `CC1(C)C2CC=C(COCC(O)CNCc3cccnc3)C1C2` (stereo not drawn)?
GPR151 ag: 3; MITF primary: 62*; TEAD-YAP inh: 2; FBW7 act: 0; MITF inh conf: 9; AS interf ctr: 13

How did CCN1CCN(CCOc2cccc(C(C)=O)c2)CC1 do in these assays?
GPR151 ag: 2; MITF primary: 66*; TEAD-YAP inh: 13; FBW7 act: -1; MITF inh conf: 8; AS interf ctr: 8

How did COc1ccc(CNS(=O)(=O)c2ccc(Cl)c(OC)c2)cc1 do in these assays?
GPR151 ag: 0; MITF primary: -8; TEAD-YAP inh: -1; FBW7 act: 0

Results for CCOCCC(=O)N1CCc2ccccc2C1 ?
GPR151 ag: 2; MITF primary: 5; TEAD-YAP inh: 5; FBW7 act: 0

Results for COc1cc(C(=O)Nc2ccccc2F)ccc1OCc1cccc(F)c1 ?
GPR151 ag: -1; MITF primary: 4; TEAD-YAP inh: -17; FBW7 act: 0

What do the screens show for `O=C(CN1C(=O)c2ccccc2C1=O)Nc1ccccc1N1CCOCC1`?
GPR151 ag: 0; MITF primary: 13; TEAD-YAP inh: 7; FBW7 act: 0

What do the screens show for `CCOC(=O)CSC1=C(C#N)C(=O)NC(c2ccc(OC)cc2)S1` (stereo not drawn)?
GPR151 ag: 0; MITF primary: -2; TEAD-YAP inh: -3; FBW7 act: 0

What do the screens show for `Cn1cc(CC(=O)N2CCN(c3ccc(-c4ccccn4)nn3)CC2)c2ccccc21`?
GPR151 ag: -3; MITF primary: 122*; TEAD-YAP inh: 42*; FBW7 act: -1; MITF inh conf: 108*; AS interf ctr: 101*

Results for CCc1nc(C(N)=O)c2[nH]c(=O)n(-c3cccc(OC)c3)c2n1 ?
GPR151 ag: 0; MITF primary: -12; TEAD-YAP inh: -15; FBW7 act: 0

How did CCOC(=O)C1CCN(C(=O)c2cc3nc(-c4ccc(OC)cc4)cc(C(F)(F)F)n3n2)CC1 do in these assays?
GPR151 ag: -1; MITF primary: 61*; TEAD-YAP inh: -4; FBW7 act: 0; MITF inh conf: -4; AS interf ctr: -8

How did O=C(O)C1(c2ccccc2)CCN(S(=O)(=O)c2ccccc2)CC1 do in these assays?
GPR151 ag: -1; MITF primary: 16; TEAD-YAP inh: -2; FBW7 act: 0

What do the screens show for `CCOC(=O)CC(=O)CSc1nn2c(=O)c(C)nnc2s1`?
GPR151 ag: 1; MITF primary: 53*; TEAD-YAP inh: 0; FBW7 act: 0; MITF inh conf: 18; AS interf ctr: 37*

What do the screens show for `CCn1c(Sc2ccc(C=O)cc2[N+](=O)[O-])nnc1-c1ccco1`?
GPR151 ag: -1; MITF primary: 4; TEAD-YAP inh: 1; FBW7 act: 0

What do the screens show for `c1cncc(CNc2nc(Nc3ccc(N4CCOCC4)cc3)c3ncn(C4CCCCC4)c3n2)c1`?
GPR151 ag: -1; MITF primary: 51*; TEAD-YAP inh: -13; FBW7 act: 0; MITF inh conf: 84*; AS interf ctr: -13

How did c1cncc(CN2CCN(Cc3cccnc3)CC2)c1 do in these assays?
GPR151 ag: 0; MITF primary: 60*; TEAD-YAP inh: 9; FBW7 act: 0; MITF inh conf: 3; AS interf ctr: -1

How did CSc1nnc(C(C)(C)C)c(=O)n1/N=C/c1ccccc1[N+](=O)[O-] do in these assays?
GPR151 ag: 0; MITF primary: 11; TEAD-YAP inh: 6; FBW7 act: 0

Results for CCN(CC)C(=O)CN1CCN(c2ncccn2)CC1 ?
GPR151 ag: 1; MITF primary: 56*; TEAD-YAP inh: 0; FBW7 act: 0; MITF inh conf: 18; AS interf ctr: 10

Results for Cc1nn2c(N)c(-c3ccc(Cl)cc3)cnc2c1-c1ccccc1 ?
GPR151 ag: 0; MITF primary: 16; TEAD-YAP inh: 4; FBW7 act: 1

What do the screens show for `c1ccc(N2CCCC2=Nc2ccncc2)cc1`?
GPR151 ag: 0; MITF primary: 68*; TEAD-YAP inh: -2; FBW7 act: 0; MITF inh conf: 6; AS interf ctr: 11

Results for COC(=O)c1c(OCc2ccccn2)cc(=O)n2c1CCN(C(=O)c1ccccc1C)CC2 ?
GPR151 ag: -1; MITF primary: -15; TEAD-YAP inh: -1; FBW7 act: 0

Results for O=C(NCC1CC(Cc2ccc(F)cc2)=NO1)c1c(F)cccc1Cl (stereo not drawn) ?
GPR151 ag: 1; MITF primary: 0; TEAD-YAP inh: 7; FBW7 act: 0

What do the screens show for `CC(C)(C)c1nnc(NC(=O)c2ccc([N+](=O)[O-])cc2)s1`?
GPR151 ag: 0; MITF primary: 13; TEAD-YAP inh: -2; FBW7 act: 1

Results for CCc1ccc(-n2c(C)cc(/C=C3/C(=N)N4C=CSC4=NC3=O)c2C)cc1 ?
GPR151 ag: 0; MITF primary: 14; TEAD-YAP inh: -4; FBW7 act: 0

What do the screens show for `CNCC(O)Cn1ccc2ccccc21` (stereo not drawn)?
GPR151 ag: 1; MITF primary: 4; TEAD-YAP inh: 12; FBW7 act: 0

How did Cc1ccc(CNC(=O)c2cc(S(=O)(=O)N3CCCCC3)c[nH]2)cc1 do in these assays?
GPR151 ag: 2; MITF primary: -2; TEAD-YAP inh: -2; FBW7 act: 0
